Here are results for 21 compounds from PubChem BioAssay (EPA / NIEHS).

Test [1] in a line: ATG_M_32_CIS: Attagene CIS-FACTORIAL HepG2 Assay for M32 Transcription Factor (Internal Marker) (AID 2282949).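 Note: background control marker of the multiplexed CIS panel rather than a real target.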 The settings on record: HepG2 Attagene cis-factorial M32 reporter, mRNA; actives raise or lower the signal. In short, it runs like this: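 Following 24 h chemical exposure of HepG2 cells transiently expressing cis-promoter reporter constructs, reporter transcript levels were determined by RT-PCR with fluorescent labelling and capillary electrophoresis, then fitted bidirectionally against DMSO.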

The nature of test [2]: ATG_M_06_CIS: Attagene CIS-FACTORIAL HepG2 Assay for M06 Transcription Factor (Internal Marker) (AID 2282950). The settings on record: HepG2 Attagene CIS-FACTORIAL M06 internal marker reporter; actives raise or lower the signal. In short, it runs like this:
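Steps: transfect HepG2 with multiplexed cis-element reporter constructs; dose chemical 24 h; extract RNA with DNase treatment; reverse-transcribe, PCR-amplify, 6-FAM label, HpaI digest; separate fragments by capillary electrophoresis. Activity fitted both directions versus DMSO.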

The target in test [3] is Hypoxia-inducible factor 1-alpha (Homo sapiens) (UniProt Q16665). As to the kind of experiment: ATG_HIF1a_CIS: Attagene CIS-FACTORIAL HepG2 Assay for human Hypoxia Inducible Factor 1 (HIF1A) (AID 2282951). The conditions noted are these: HepG2 Attagene cis-factorial HIF1a reporter transcription; actives raise or lower the signal. The procedure, abridged:
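Dosed 24 h, transfected HepG2 cells yielded total RNA whose reporter transcripts were RT-PCR-amplified and sized by capillary electrophoresis using fluorescent labelling; DMSO defined baseline, with gain and loss of signal both fitted.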

The target of test [4] is Hepatocyte nuclear factor 6 (Homo sapiens) (UniProt Q9UBC0). Briefly: ATG_HNF6_CIS: Attagene CIS-FACTORIAL HepG2 Assay for human Hepatocyte Nuclear Factor 6 (HNF6) (AID 2282952). The conditions noted are these: HepG2 Attagene cis-factorial HNF6 reporter transcription; actives raise or lower the signal. The procedure, abridged: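 Cells are HepG2 carrying transiently transfected cis-promoter reporter units. Treatment lasts 24 h, after which reporter transcripts are reverse-transcribed, amplified, FAM-labelled and sized by capillary electrophoresis. DMSO serves as baseline.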

In test [5] the target is Heat shock factor protein 1 (Homo sapiens) (UniProt Q00613). As to the kind of experiment: ATG_HSE_CIS: Attagene CIS-FACTORIAL HepG2 Assay for human Heat Shock Transcription Factor 1 (HSE) (AID 2282953). The settings on record: HepG2 HSE cis-reporter, Attagene RNA transcription; actives raise or lower the signal. In short, it runs like this: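 Cells were transfected with cis-element-driven reporter constructs, dosed for 24 h, then total RNA was reverse-transcribed and reporter cDNA amplified, FAM-labelled and digested with HpaI. Fragments were resolved by capillary electrophoresis; gain or loss was fitted against DMSO.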

Test [6] can be described thus: ATG_MRE_CIS: Attagene CIS-FACTORIAL HepG2 Assay for human Metal Responsive Element (MRE) (AID 2282954). The settings on record: HepG2 MRE cis-reporter transcription, Attagene multiplex; actives raise or lower the signal. The procedure, abridged: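 HepG2 cells transiently transfected with multiple cis-element reporter units measure endogenous MTF1-driven transcription. After 24 h compound exposure, reporter mRNA is quantified by RT-PCR with 6-FAM labelling, HpaI digestion and capillary electrophoresis; bidirectional fits versus DMSO.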

The target of test [7] is Paired box protein Pax-6 (Homo sapiens) (UniProt P26367). As to the kind of experiment: ATG_Pax6_CIS: Attagene CIS-FACTORIAL HepG2 Assay for human Paired Box 6 (PAX6) (AID 2282956). The settings on record: HepG2 CIS-FACTORIAL PAX6 reporter transcription, RNA readout; actives raise or lower the signal. The procedure, abridged:
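After twenty-four hours of chemical exposure, transfected HepG2 cells are harvested for RNA. Cis-promoter reporter transcripts are amplified, fluorescently labelled and sized by capillary electrophoresis, with gain and loss of signal scored against DMSO.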

Test [8] in a line: ATG_PXRE_CIS: Attagene CIS-FACTORIAL HepG2 Assay for human Pregnane X Receptor Element (PXRE) (AID 2282957). The settings on record: HepG2 Attagene CIS-FACTORIAL PXRE reporter, mRNA; actives raise or lower the signal. In short, it runs like this:
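Multiplexed cis-reporter assay in transiently transfected human HepG2 cells; 24 h chemical exposure. Reporter transcripts quantified by RT-PCR with fluorescent labeling and capillary electrophoresis.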

The nature of test [9]: ATG_PPRE_CIS: Attagene CIS-FACTORIAL HepG2 Assay for human Peroxisome Proliferator-activated Response Element (PPRE) (AID 2282958). The conditions noted are these: HepG2 PPRE cis-element reporter, Attagene transcription factor profiling; actives raise or lower the signal. The procedure, abridged: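 Measured endpoint: PPRE-controlled reporter mRNA, detected by RT-PCR and capillary electrophoresis fluorescence, from transiently transfected HepG2 cells 24 h after dosing. Curves fitted in both directions using DMSO baseline.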

Values joined by “and” are separate entries in the source; they are usually repeats but may differ in a detail not shown here. Equal entries are not always repeated. Some compounds were tested as several samples or in several runs, with calls that do not always agree. Active and inactive are the calls of the source. Rule for the calls: active = hit-call score of the fitted dose curve at least 0.9, where 1 is the maximum; inactive = score below 0.9.

Sequence of Hypoxia-inducible factor 1-alpha (Homo sapiens) (Q16665 whole entry, looked up): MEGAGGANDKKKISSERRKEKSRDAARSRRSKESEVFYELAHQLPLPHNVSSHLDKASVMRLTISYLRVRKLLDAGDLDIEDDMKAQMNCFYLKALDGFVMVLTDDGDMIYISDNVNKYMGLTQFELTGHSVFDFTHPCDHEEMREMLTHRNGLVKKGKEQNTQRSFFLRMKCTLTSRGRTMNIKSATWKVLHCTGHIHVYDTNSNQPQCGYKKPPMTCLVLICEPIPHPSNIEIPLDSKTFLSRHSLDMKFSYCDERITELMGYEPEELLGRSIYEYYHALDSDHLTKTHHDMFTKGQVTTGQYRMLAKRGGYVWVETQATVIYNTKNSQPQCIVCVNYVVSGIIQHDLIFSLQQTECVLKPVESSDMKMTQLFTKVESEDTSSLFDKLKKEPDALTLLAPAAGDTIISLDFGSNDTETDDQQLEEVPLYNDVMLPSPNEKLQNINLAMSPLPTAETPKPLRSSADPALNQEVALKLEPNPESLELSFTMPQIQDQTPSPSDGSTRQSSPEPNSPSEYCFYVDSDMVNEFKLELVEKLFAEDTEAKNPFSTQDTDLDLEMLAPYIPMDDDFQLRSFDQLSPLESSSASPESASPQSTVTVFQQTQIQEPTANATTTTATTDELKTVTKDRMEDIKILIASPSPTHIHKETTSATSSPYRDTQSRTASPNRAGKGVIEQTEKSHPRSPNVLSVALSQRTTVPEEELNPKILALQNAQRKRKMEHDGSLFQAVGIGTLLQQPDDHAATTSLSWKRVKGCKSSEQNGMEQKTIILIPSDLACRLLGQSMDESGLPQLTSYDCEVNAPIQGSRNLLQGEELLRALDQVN
Sequence of Heat shock factor protein 1 (Homo sapiens) (Q00613 whole entry, looked up, the tested form may be a part): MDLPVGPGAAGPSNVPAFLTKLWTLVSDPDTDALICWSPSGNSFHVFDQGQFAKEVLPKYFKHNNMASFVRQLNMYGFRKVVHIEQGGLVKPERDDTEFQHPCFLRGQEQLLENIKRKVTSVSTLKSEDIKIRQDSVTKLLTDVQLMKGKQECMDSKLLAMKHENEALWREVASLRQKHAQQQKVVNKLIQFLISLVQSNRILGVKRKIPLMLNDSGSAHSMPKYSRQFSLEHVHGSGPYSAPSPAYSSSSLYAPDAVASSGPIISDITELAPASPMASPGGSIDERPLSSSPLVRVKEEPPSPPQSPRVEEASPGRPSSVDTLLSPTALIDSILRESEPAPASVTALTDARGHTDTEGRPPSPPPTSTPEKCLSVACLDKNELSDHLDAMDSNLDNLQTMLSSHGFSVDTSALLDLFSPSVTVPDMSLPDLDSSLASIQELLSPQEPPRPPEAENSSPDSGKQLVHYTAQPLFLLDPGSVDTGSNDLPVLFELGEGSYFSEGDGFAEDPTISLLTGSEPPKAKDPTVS
Sequence of Paired box protein Pax-6 (Homo sapiens) (P26367 whole entry, looked up): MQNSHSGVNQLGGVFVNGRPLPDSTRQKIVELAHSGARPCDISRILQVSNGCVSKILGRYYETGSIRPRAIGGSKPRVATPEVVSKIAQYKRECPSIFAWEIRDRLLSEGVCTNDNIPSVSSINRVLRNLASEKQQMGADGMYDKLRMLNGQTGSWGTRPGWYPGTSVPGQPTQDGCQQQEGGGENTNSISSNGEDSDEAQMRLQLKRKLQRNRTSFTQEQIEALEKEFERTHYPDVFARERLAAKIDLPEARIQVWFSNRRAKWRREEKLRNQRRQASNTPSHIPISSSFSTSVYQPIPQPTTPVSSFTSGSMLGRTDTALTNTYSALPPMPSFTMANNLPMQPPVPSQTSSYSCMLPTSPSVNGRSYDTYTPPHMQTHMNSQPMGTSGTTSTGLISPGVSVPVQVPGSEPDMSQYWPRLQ
Sequence of Hepatocyte nuclear factor 6 (Homo sapiens) (Q9UBC0 whole entry, looked up): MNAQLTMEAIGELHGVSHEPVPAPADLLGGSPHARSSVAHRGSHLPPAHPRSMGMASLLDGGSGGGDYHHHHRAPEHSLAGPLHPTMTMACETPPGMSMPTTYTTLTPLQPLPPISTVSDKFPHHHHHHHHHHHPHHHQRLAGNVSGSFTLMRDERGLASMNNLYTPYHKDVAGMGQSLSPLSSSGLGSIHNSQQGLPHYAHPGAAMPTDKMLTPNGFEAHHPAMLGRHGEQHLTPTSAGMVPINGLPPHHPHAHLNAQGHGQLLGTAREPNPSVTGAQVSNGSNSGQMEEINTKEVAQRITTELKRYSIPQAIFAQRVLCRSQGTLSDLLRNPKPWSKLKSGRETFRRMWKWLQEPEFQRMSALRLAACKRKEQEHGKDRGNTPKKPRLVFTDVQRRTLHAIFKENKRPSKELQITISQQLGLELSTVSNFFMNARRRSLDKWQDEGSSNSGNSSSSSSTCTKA

For orientation: AC50 means the concentration giving half of the maximal activity seen. As for `CC1(C)[C@H](C(=O)O[C@H](C#N)c2cccc(Oc3ccccc3)c2)[C@@H]1/C=C(\Cl)C(F)(F)F`, the compound was classed as inactive in test [1], in [2], in test [3], in test [4], in test [5] and in [6]. The compound was called inactive in test [7] and in test [9]. In addition, the AC50 in [8] is 384 nM (active) and 683 nM (active).
With `O=C(CBr)c1ccc(O)cc1`, the result in test [1], in [2], in [3], in test [4], in test [5] and in test [6] was inactive. Further, the compound was called inactive in test [7] and in test [8].
Turning to `CCN(CC)C(=O)C(Cl)=C(C)OP(=O)(OC)OC`, the compound was classed as inactive in test [1], in test [2], in test [3], in [4], in [5] and in test [6]. For the same compound, the result in [7] and in test [9] was inactive.
Take `OC(Cc1ccccc1Cl)(Cn1cncn1)C1(Cl)CC1` (stereo unspecified): the compound was called inactive in [1], in test [2], in test [3], in test [4], in test [5] and in [7]. Besides, in test [9], the compound was called inactive. Besides, the AC50 in [6] is 37.3 µM (active); in test [8], 8.32 µM (active).
On to `CCCCOC(=O)COC(=O)c1ccccc1C(=O)OCCCC`, for which the outcome in test [1], in [2], in test [3], in [4], in test [5] and in [6] was inactive. The call in [7] was inactive. The AC50 was 40.9 µM (active) in test [8] and 42.6 µM (active) in test [9].
Turning to `Cc1cc(C(F)(C(F)(F)F)C(F)(F)F)ccc1NC(=O)c1cccc(I)c1C(=O)NC(C)(C)CS(C)(=O)=O`, the compound was classed as inactive in [1], in [2], in [3], in test [4], in test [5] and in [6]. In addition, the compound was classed as inactive in test [7] and in test [9].
As for `BrCCCCBr`, the compound was classed as inactive in [1], in test [2], in [3], in [4], in test [5] and in [6]. Further, the compound was classed as inactive in test [7] and in test [8].
Consider `Nc1ccc(-c2ccccc2)cc1`, for which the result in [1], in [2], in test [3], in [4], in [5] and in [7] was inactive. The AC50 in test [6] is 56.8 µM (active); in test [8], 30.1 µM (active).
Turning to `O=C(Nc1ccc(Br)cc1)c1cc(Br)cc(Br)c1O`, the result in test [1], in test [2], in [3] and in test [4] was inactive. For the same compound, the AC50 in test [5] was 132 µM (active); in test [6], 13.3 µM (active); in test [7], 93.2 µM (active); in [8], 3.75 µM (active); in test [9], 5.26 µM (active).
On to `CCCCN(CCCC)C(=S)[S-].CCCCN(CCCC)C(=S)[S-].[Ni+2]`, for which the outcome in test [1], in test [2], in [3], in test [4], in [5] and in [6] was inactive. Further, in test [7], the compound was classed as inactive. In addition, in [8], the AC50 was 7.2 µM (active).
`OCC(c1ccc(Cl)cc1)c1ccc(Cl)cc1`: the compound was called inactive in test [1], in test [2] and in [7]. Moreover, the AC50 is 55.3 µM (active) in test [3]; 56.6 µM (active) in [4]; 52.8 µM (active) in test [5]; 58.9 µM (active) in [6]; 8.73 µM (active) in test [8].
In the case of `Cc1cc(Cl)ccc1N`, the result in test [1], in test [2], in test [3], in [4], in test [5] and in test [6] was inactive. The result in test [7], in test [8] and in [9] was inactive. For the same compound, in test [8], the AC50 is 32.8 µM (active).
Regarding `C=CCOC(F)(C(F)(F)F)C(F)(F)F`, the compound was called inactive in test [1], in [2], in [3], in test [4], in test [5] and in test [6]. Further, the compound was classed as inactive in [7], in test [8] and in [9].
With `CCOc1ccc(N)cc1`, the call in test [1], in test [2], in test [3], in test [4], in test [5] and in [6] was inactive. For the same compound, the outcome in [7] was inactive. The AC50 in test [8] is 46.6 µM (active).
Take `OCCCCO`: the call in test [1], in test [2], in test [3], in test [4], in [5] and in [6] was inactive. Moreover, the compound was called inactive in [7] and in [9]. Besides, the AC50 in [8] is 59 µM (active).
Take `CC(=O)CN(CC(C)=O)N=O`: the call in [1], in test [2], in test [3], in [4], in test [5] and in [6] was inactive. Moreover, the result in [7], in test [8] and in [9] was inactive.
In the case of `C=CC(=O)[O][Sn]([CH2]CCC)([CH2]CCC)[CH2]CCC`, the outcome in test [1], in test [2] and in [3] was inactive. The concentration at half-maximal activity (AC50) in test [4] was 0.657 µM (active); in test [5], 0.645 µM (active); in test [6] it was 0.412 µM (active); in test [7], 0.52 µM (active); in test [8] it was 0.744 µM (active); in test [9], 0.00687 µM (active).
Take `CN(C)C(=S)S`: the outcome in test [1], in test [2], in test [3], in test [4], in test [5] and in test [6] was inactive. The result in test [7] was inactive. Besides, in test [8], the AC50 was 26.3 µM (active).
Regarding `BrCC(Br)c1ccccc1` (stereo unspecified), the compound was classed as inactive in test [1], in test [2], in test [3], in test [4], in [5] and in test [6]. Besides, the compound was called inactive in test [7] and in [9]. The AC50 in test [8] is 27.3 µM (active).
For `CCCCCCCCCCCCCl`, the compound was classed as inactive in [1], in test [2], in test [3], in test [4], in [5] and in test [6]. The result in [7], in [8] and in [9] was inactive.
With `Nc1ccc(Br)cc1`, the compound was classed as inactive in [1], in test [2], in test [3], in test [4], in test [5] and in test [6]. In addition, the compound was classed as inactive in test [7], in test [8] and in [9].
